Measurements reported in PubChem BioAssay (NCI).
The panel holds about 83,000 compounds, 20% with a hit somewhere; the sample as a whole holds those more often.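 96-well plates, one dose, 48 hours. Percent growth reported; active if below 10.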 The source made the active and inactive calls.

Experiments:
Assay in all cases: NCI-60 one-dose screen, 48 h (100 = growth as untreated, 0 = no growth, -100 = all killed)
Details in all cases: 10 µM
HCT-15 colon = tested on: HCT-15 colon
HT29 colon = tested on: HT29 colon
SNB-75 CNS = tested on: SNB-75 CNS
SNB-19 CNS = tested on: SNB-19 CNS
U251 CNS = tested on: U251 CNS
PC-3 prostate = tested on: PC-3 prostate
SK-MEL-5 melanoma = tested on: SK-MEL-5 melanoma
UACC-62 melanoma = tested on: UACC-62 melanoma
LOX IMVI melanoma = tested on: LOX IMVI melanoma
SK-MEL-28 melanoma = tested on: SK-MEL-28 melanoma

Measured: growth

O=C(CCl)N1c2ccccc2Sc2ccc3ccccc3c21
active: HCT-15 colon -51.3% | HT29 colon -76.1% | SNB-75 CNS 3.3% | U251 CNS 0.19% | PC-3 prostate -86.6% | UACC-62 melanoma -0.738% | LOX IMVI melanoma -78.3%
inactive: SNB-19 CNS 69.7% | SK-MEL-5 melanoma 22.9% | SK-MEL-28 melanoma 19.6%

O=C(CCc1ccccc1)N1CCN(C(=O)CCc2ccccc2)CC1
inactive: HCT-15 colon 108% | HT29 colon 101% | SNB-75 CNS 93.9% | SNB-19 CNS 99.6% | U251 CNS 104% | PC-3 prostate 94.3% | SK-MEL-5 melanoma 105% | UACC-62 melanoma 95.4% | LOX IMVI melanoma 95% | SK-MEL-28 melanoma 108%

Cc1ccc(-n2nnc3c(sc4ccccc43)c2=O)cc1
inactive: HCT-15 colon 89.3% | SNB-75 CNS 31.4% | SNB-19 CNS 44.2% | U251 CNS 18% | PC-3 prostate 61.7% | SK-MEL-5 melanoma 76.9% | UACC-62 melanoma 85.4% | LOX IMVI melanoma 39.3% | SK-MEL-28 melanoma 89.9%
active: HT29 colon 5.36%

COc1cc(-c2c(C#N)c(N)n3c(nc4ccccc43)c2C#N)cc(Br)c1OC
inactive: HCT-15 colon 63.9% | HT29 colon 32.1% | SNB-19 CNS 57.4% | U251 CNS 25.3% | PC-3 prostate 37.2% | SK-MEL-5 melanoma 35.8% | UACC-62 melanoma 55.2% | LOX IMVI melanoma 52.9% | SK-MEL-28 melanoma 57.5%
active: SNB-75 CNS -8.28%

COc1ccc(-c2[nH]ncc2-c2cc(OC)c(OC)c(OC)c2)cc1
inactive: HCT-15 colon 10.3% | SNB-75 CNS 49.1% | SNB-19 CNS 44.5% | PC-3 prostate 11.8% | UACC-62 melanoma 35.2% | LOX IMVI melanoma 27.8% | SK-MEL-28 melanoma 37.2%
active: HT29 colon -16.6% | U251 CNS 6.25% | SK-MEL-5 melanoma -22.1%

CC(=O)/C(=C\c1ccc(Cl)cc1)c1ccccc1
inactive: HCT-15 colon 10.3% | SNB-75 CNS 37.4% | SNB-19 CNS 29.7% | U251 CNS 13.6% | PC-3 prostate 21.9% | UACC-62 melanoma 29.2% | SK-MEL-28 melanoma 65%
active: HT29 colon 2.71% | SK-MEL-5 melanoma -35.6% | LOX IMVI melanoma 0.385%

COc1ccc(C2C=C(c3ccc(OC)c(OC)c3)N=C3SC=CN32)c(Br)c1 (stereo not given)
inactive: HCT-15 colon 41.9% | HT29 colon 33.7% | SNB-75 CNS 85.5% | SNB-19 CNS 73% | U251 CNS 43.7% | PC-3 prostate 48.9% | SK-MEL-5 melanoma 63.6% | UACC-62 melanoma 68.9% | LOX IMVI melanoma 23.3% | SK-MEL-28 melanoma 89.8%

O=C(OCc1ncc(-c2ccc(C(F)(F)F)cc2)c(NC2CCCCCC2)n1)c1c(F)c(F)c(F)c(F)c1F
inactive: HCT-15 colon 89.3% | HT29 colon 43.1% | SNB-75 CNS 76.1% | SNB-19 CNS 73.8% | U251 CNS 46.8% | PC-3 prostate 28.6% | SK-MEL-5 melanoma 36.4% | UACC-62 melanoma 36.6% | LOX IMVI melanoma 57.5% | SK-MEL-28 melanoma 47.4%

COc1cc(NS(C)(=O)=O)ccc1Nc1c2ccc(Cl)cc2nc2c(OC)cccc12
active: HCT-15 colon -15.4% | HT29 colon -37.3% | SNB-75 CNS -13.4% | U251 CNS 5.31% | SK-MEL-5 melanoma 0.832% | UACC-62 melanoma -8.98% | LOX IMVI melanoma -58.7%
inactive: SNB-19 CNS 32.8% | PC-3 prostate 31.9% | SK-MEL-28 melanoma 52.4%

COc1ccc(-c2nnc(N3CCN(C(=O)CN4CCN(c5ccc(Cl)cc5)CC4)CC3)nc2-c2ccc(OC)cc2)cc1
inactive: HCT-15 colon 76.8% | HT29 colon 37.3% | SNB-75 CNS 81.4% | SNB-19 CNS 94.7% | U251 CNS 80.3% | PC-3 prostate 25.6% | SK-MEL-5 melanoma 51% | UACC-62 melanoma 58.8% | LOX IMVI melanoma 75.9% | SK-MEL-28 melanoma 86.7%

Cc1cn(C(=O)/C(Cl)=C(/Cl)C(=O)O)c2ccccc12
inactive: HCT-15 colon 105% | HT29 colon 110% | SNB-75 CNS 73% | SNB-19 CNS 106% | U251 CNS 114% | PC-3 prostate 83.6% | SK-MEL-5 melanoma 104% | UACC-62 melanoma 94% | LOX IMVI melanoma 93.7% | SK-MEL-28 melanoma 112%

COC(=O)c1c(C)nc(Nc2nc3ccccc3s2)nc1-c1ccc(Cl)cc1Cl
inactive: HCT-15 colon 92.2% | HT29 colon 114% | SNB-75 CNS 87.2% | SNB-19 CNS 92.3% | U251 CNS 111% | PC-3 prostate 91.3% | SK-MEL-5 melanoma 105% | UACC-62 melanoma 96.1% | LOX IMVI melanoma 101% | SK-MEL-28 melanoma 109%

COc1ccc(-c2[nH]ncc2/C=C/c2cc(C(F)(F)F)[nH]c(=O)n2)cc1
inactive: HCT-15 colon 97% | HT29 colon 99.1% | SNB-75 CNS 88% | SNB-19 CNS 91% | U251 CNS 88.5% | PC-3 prostate 98.7% | SK-MEL-5 melanoma 93.7% | UACC-62 melanoma 102% | LOX IMVI melanoma 87.4% | SK-MEL-28 melanoma 114%

CCCCC(=O)N(c1ccc(Nc2c3ccccc3nc3cc([N+](=O)[O-])ccc23)cc1)S(C)(=O)=O
inactive: HCT-15 colon 76.3% | HT29 colon 79% | SNB-75 CNS 66.1% | SNB-19 CNS 69.5% | U251 CNS 64.2% | PC-3 prostate 52% | SK-MEL-5 melanoma 69% | UACC-62 melanoma 75.8% | LOX IMVI melanoma 52.5% | SK-MEL-28 melanoma 105%
